Inconclusive results are not listed. A call without a number means that no potency is given here. Activity calls are given as the source filed them. Unless noted, calls come from the whole dose curve; as a rule, active = well fitted curve in the direction sought with a large enough effect in the repeat runs; inconclusive = weak or mixed curves; inactive = no such curve, though single readings can be large; an effect the other way counts as inactive or inconclusive.
Experiments:
[1] = qHTS assay to identify small molecule agonists of the estrogen receptor alpha (ER-alpha) signaling pathway in the presence of an antagonist - cell viability counter screen (AID 1259386);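 note: series mostly up to about 92 µM; cells exposed to compounds for 22 h at 37 °C before the viability read; nearly all actives have a fitted effect of over 30% in size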
Summary of the method: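 Read-out: CellTiter-Fluor fluorescence after 1hr reagent incubation, measured in the same wells as the luciferase readout. VM7Luc4E2 cells were exposed to 15 compound concentrations with 10.0nM ICI-182,780 for 22hr at 37C.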

[2] = target: Progesterone receptor (Homo sapiens) (UniProt P06401); assay: qHTS assay to identify small molecule antagonists of the progesterone receptor (PR) signaling pathway (AID 1346795; active = well fitted inhibition curve with a large enough effect in the signal ratio in the repeat runs, not every such curve was filed as active; the % refers to the signal ratio; note: potency is the fitted concentration of half-maximal effect)
Summary of the method: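 PR-UAS-bla HEK293T cells with beta-lactamase reporter under UAS control, in 2% charcoal-stripped FBS, treated with compounds plus 1 nM promegestone (R5020, final) for 16 hr at 37C. Read-out: FRET beta-lactamase substrate fluorescence after 2 hr at room temperature.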

[3] = qHTS assay to identify small molecule antagonists of the progesterone receptor (PR) signaling pathway - cell viability counter screen (AID 1346798); note: nearly all actives have a fitted effect of over 50% in size; note: potency is the fitted concentration of half-maximal effect
Summary of the method: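 PR-UAS-bla HEK293T cells, 3,000/well in 2% charcoal-stripped FBS medium, dosed with compounds plus R5020 agonist and incubated 16 h at 37C. Viability then measured in the same wells by CellTiter-Glo luminescence after 30 min at RT.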

[4] = qHTS assay to identify small molecule agonists of the progesterone receptor (PR) signaling pathway - cell viability counter screen (AID 1346799; calls by dose curve; note: nearly all actives have a fitted effect of over 45% in size; note: potency is the fitted concentration of half-maximal effect)
Summary of the method: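 Counter screen in the PR-UAS-bla HEK293T wells (2% charcoal-stripped FBS, 16 h compound exposure at 37 C) after the bla read. CellTiter-Glo added, 30 min at room temperature, luminescence read as cell viability.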

[5] = qHTS assay to identify small molecule antagonists of the TGF-beta/Smad signaling pathway - cell viability counter screen (AID 1346824); note: nearly all actives have a fitted effect of over 50% in size
Summary of the method: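 Cytotoxicity counter-screen run in the same wells as the beta-lactamase Smad reporter read: CellTiter-Glo luminescence after 30 min at room temperature. HEK 293T SBE-bla cells had 5 hr compound exposure at 37 C with TGF-beta1 (0.25 ng/mL stock).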

[6] = qHTS assay to identify small molecule agonists of the TGF-beta/Smad signaling pathway - cell viability counter screen (AID 1346829); note: top concentration of the series differs between compounds; nearly all actives have a fitted effect of over 45% in size
Summary of the method: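 After overnight seating at 37 C and 5% CO2, reporter cells got compounds for 5 hr and FRET substrate for 2 hr; cell viability then came from CellTiter-Glo luminescence.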

[7] = qHTS assay to identify small molecule agonists of the TGF-beta/Smad signaling pathway (AID 1346859; active = well fitted activation curve with a large enough effect in the signal ratio in the repeat runs, not every such curve was filed as active; the % refers to the signal ratio; note: potency is the fitted concentration of half-maximal effect; for activation: series mostly up to about 77 µM)
Summary of the method: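 SBE-bla HEK293T cells plated overnight, then compound exposure for 5 h at 37 C. Beta-lactamase reporter read with LiveBLAzer B/G FRET substrate after 2 h at room temperature, fluorescence at 405 nm excitation, 460/530 nm emission.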

[8] = target: Thyrotropin-releasing hormone receptor (Homo sapiens) (UniProt P34981); assay: qHTS assay to identify small molecule antagonists of the thyrotropin-releasing hormone receptor (TRHR) signaling pathway (AID 1346877; active = well fitted inhibition curve with a large enough effect in the repeat runs, not every such curve was filed as active; note: series mostly up to about 51 µM)
Summary of the method: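 HEK293/TRHR cells, 18 h, 37 °C; Ca2+ dye 2 h; cpd 5 min RT; TRH 1 nM final; fluorescence read 3 min, 1 s intervals; 15 concs, triplicate.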

[9] = target: Thyrotropin-releasing hormone receptor (Homo sapiens) (UniProt P34981); assay: qHTS assay to identify small molecule agonists of the thyrotropin-releasing hormone receptor (TRHR) signaling pathway (AID 1346891; calls by dose curve; note: series mostly up to about 58 µM)
Summary of the method: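 HEK293 cells expressing TRHR plated 18 h at 37 C/5% CO2, calcium dye-loaded 2 h at 37 C, then compound added (agonist mode); kinetic calcium fluorescence read 3 min at 1 s intervals; 15 concentrations in triplicate.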

[10] = target: Progesterone receptor (Homo sapiens) (UniProt P06401); assay: qHTS assay to identify small molecule agonists of the progesterone receptor (PR) signaling pathway (AID 1346784; calls by dose curve; note: nearly all actives have a fitted effect of over 30% in size)
Summary of the method: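 PR-UAS-bla HEK 293T cells (beta-lactamase reporter under UAS) in 2% charcoal-stripped FBS, dosed with 23 nL compound after 6 hr, incubated 16hr at 37C. LiveBLAzer B/G FRET substrate added, fluorescence read after 2 hours.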

Chain of Thyrotropin-releasing hormone receptor (Homo sapiens) (P34981 whole entry, looked up): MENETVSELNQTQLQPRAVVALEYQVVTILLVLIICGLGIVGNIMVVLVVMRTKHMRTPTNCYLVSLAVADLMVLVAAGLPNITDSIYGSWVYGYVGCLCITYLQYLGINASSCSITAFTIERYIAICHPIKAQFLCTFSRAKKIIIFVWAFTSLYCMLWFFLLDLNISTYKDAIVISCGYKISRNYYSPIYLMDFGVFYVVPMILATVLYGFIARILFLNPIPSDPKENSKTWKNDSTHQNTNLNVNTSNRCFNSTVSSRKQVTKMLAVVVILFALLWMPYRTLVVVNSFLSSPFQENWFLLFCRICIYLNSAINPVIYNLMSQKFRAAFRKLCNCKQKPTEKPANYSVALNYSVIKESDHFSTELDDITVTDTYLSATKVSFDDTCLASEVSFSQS
Chain of Progesterone receptor (Homo sapiens) (P06401 whole entry, looked up): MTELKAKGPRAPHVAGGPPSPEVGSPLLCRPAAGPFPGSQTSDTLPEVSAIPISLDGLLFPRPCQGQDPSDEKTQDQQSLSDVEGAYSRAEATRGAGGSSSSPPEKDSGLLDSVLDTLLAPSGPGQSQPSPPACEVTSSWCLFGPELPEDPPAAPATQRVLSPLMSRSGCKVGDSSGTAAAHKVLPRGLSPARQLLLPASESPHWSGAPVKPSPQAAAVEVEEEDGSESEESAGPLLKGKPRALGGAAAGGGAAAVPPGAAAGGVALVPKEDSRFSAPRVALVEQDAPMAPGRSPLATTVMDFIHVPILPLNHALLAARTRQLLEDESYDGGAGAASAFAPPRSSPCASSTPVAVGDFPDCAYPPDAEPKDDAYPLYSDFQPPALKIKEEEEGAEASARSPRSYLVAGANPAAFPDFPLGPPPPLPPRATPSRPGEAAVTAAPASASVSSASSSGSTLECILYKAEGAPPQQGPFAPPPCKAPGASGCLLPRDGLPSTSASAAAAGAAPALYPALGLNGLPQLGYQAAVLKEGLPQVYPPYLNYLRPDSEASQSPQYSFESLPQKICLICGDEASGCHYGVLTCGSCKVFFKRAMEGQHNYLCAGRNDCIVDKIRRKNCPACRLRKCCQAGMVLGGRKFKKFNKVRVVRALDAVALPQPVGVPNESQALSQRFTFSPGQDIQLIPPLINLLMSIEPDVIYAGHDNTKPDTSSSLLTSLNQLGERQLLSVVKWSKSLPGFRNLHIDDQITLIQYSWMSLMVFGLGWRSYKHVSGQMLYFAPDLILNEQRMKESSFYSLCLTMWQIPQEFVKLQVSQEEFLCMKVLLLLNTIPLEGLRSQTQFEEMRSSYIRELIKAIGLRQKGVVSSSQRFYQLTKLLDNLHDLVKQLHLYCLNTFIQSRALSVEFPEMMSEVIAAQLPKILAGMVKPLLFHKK

Structure (SMILES) | Potency [1] | Potency [2] | Potency [3] | Potency [4] | outcome [5] | Potency [6] | Potency [7] | outcome [8] | outcome [9] | Potency [10]
CCCCCCCCCCCCCCCC(=O)OCC | inactive | inactive | inactive | inactive | inactive | inactive | inactive | inactive | inactive | 
Cc1cc(CCCOc2c(C)cc(-c3noc(C(F)(F)F)n3)cc2C)on1 | inactive |  |  | inactive | inactive | inactive | inactive | inactive | inactive | inactive
O[C@@H](CNC[C@H](O)[C@H]1CCc2cc(F)ccc2O1)[C@@H]1CCc2cc(F)ccc2O1 | inactive | 26.6 µM (active) | 29.8 µM (active) | 29.8 µM (active) | inactive | inactive | inactive |  |  | 
CCCCCCC(CO)CCCC (stereo not given) | inactive | inactive | inactive | inactive | inactive | inactive | inactive | inactive | inactive | 
C=C(C)c1ccccc1 | inactive | inactive | inactive |  | inactive | inactive | inactive | inactive | inactive | 
CCCCCCCC(=O)Oc1c(Br)cc(C#N)cc1Br | inactive |  |  |  | inactive | inactive | inactive | inactive | inactive | inactive
CC[C@H]1OC(=O)[C@H](C)[C@@H](O[C@H]2C[C@@](C)(OC)[C@@H](O)[C@H](C)O2)[C@H](C)[C@@H](O[C@@H]2O[C@H](C)C[C@H](N(C)C)[C@H]2O)[C@](C)(O)C[C@@H](C)C(=O)[C@H](C)[C@@H](O)[C@]1(C)O | inactive | inactive | inactive | inactive | inactive | inactive | inactive |  |  | 
O=c1[nH][nH]c(=O)c2cc([N+](=O)[O-])ccc12 | inactive | inactive | inactive | inactive | inactive | inactive | inactive | inactive | inactive | 
Oc1cccc2[nH]ccc12 | inactive | inactive | inactive | inactive | inactive | inactive | inactive | inactive | inactive | 
Nc1c(Cl)cc(Cl)cc1[N+](=O)[O-] | inactive | inactive |  | inactive | inactive | inactive | inactive | inactive | inactive | 
CC(=O)OC(C)C[N+](C)(C)C (stereo not given) | inactive | inactive |  | inactive | inactive | inactive | inactive |  |  | 
Cc1ccc2c(c1[N+](=O)[O-])C(=O)c1ccccc1C2=O |  | inactive |  | inactive |  | inactive | inactive |  |  | 
CCCCCCCCCCCCCOS(=O)(=O)O | inactive | inactive |  |  |  | inactive | inactive |  |  | 
CCOC(=O)c1c(N)sc2c1CCN(Cc1ccccc1)C2 |  | inactive |  | inactive |  | inactive | 7.56 µM (active) | inactive | inactive | inactive
COc1cc(NCc2ccc3nc(N)nc(N)c3c2C)cc(OC)c1OC |  |  | inactive | inactive |  |  | inactive | inactive | inactive | inactive
COC(=O)C1=C(C)NC(C)=C(C(=O)OC(C)(C)CN(C)CCC(c2ccccc2)c2ccccc2)C1c1cccc([N+](=O)[O-])c1 (stereo not given) | inactive | 6.68 µM (active) |  |  | inactive | inactive | inactive | inactive | inactive | 
COc1ccc(-c2cc(=S)ss2)cc1 |  |  |  |  | inactive | inactive | inactive | inactive | inactive | 
C[C@@H]1[C@H](O)[C@@H](C)/C=C/C=C\C=C\C=C\C=C\C=C\C=C\[C@H](O[C@@H]2O[C@H](C)[C@@H](O)[C@H](N)[C@@H]2O)C[C@@H]2O[C@](O)(C[C@@H](O)C[C@@H](O)[C@H](O)CC[C@@H](O)C[C@@H](O)CC(=O)O[C@H]1C)C[C@H](O)[C@H]2C(=O)O (stereo in doubt) |  |  |  |  | inactive |  |  |  |  | inactive
CCCCCCCCCCCSCC(=O)O | inactive |  | inactive | 21.7 µM (active) | inactive | inactive | inactive | inactive | inactive | 
O=C(O)CN1C(=O)c2cccc3cccc(c23)C1=O | inactive |  | inactive | inactive | inactive | inactive | inactive | inactive | inactive | 
[Cl][Nd]([Cl])[Cl] | inactive |  | inactive | inactive | inactive | inactive | inactive | inactive | inactive | 
CC(C)C(O)C(C)(C)CO (stereo not given) | inactive |  |  |  | inactive | inactive | inactive | inactive | inactive | 
CC(=O)NNC(C)=O | inactive | inactive |  | inactive | inactive | inactive | inactive | inactive | inactive | 
CN1CCCN(C(c2ccccc2)c2ccc(Cl)cc2)CC1 (stereo not given) |  | 21.1 µM (active) | 15 µM (active) | 13.3 µM (active) | inactive | inactive | inactive |  |  | inactive
O=C1CC[C@@H](C(=O)O)N1 | inactive | inactive |  | inactive | inactive | inactive | inactive | inactive | inactive | 
